Results taken from PubChem BioAssay.
Values joined by “and” are separate entries in the source; they are usually repeats but may differ in a detail not shown here. Equal entries are not always repeated. Active and inactive are the calls of the source.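 How the source made its calls, unless noted: active means thallium flux through the channel raised or lowered by more than 3 SD from vehicle-only wells, actives on both sides; inactive means the rest.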

How the values were obtained:
[1] = system: Hepatitis C virus NS3 helicase; assay: HCV NS3 helicase inhibitors, primary screen, biochemical, fluorescence polarization, NIH Clinical Collection (AID 743270; call rule not given here); settings: NS3 helicase binding to Cy5-dT15 DNA, stronger effect = higher value, concentration not given here
[2] = target: Single-stranded DNA-binding protein (Escherichia coli (strain K12)) (UniProt P0AGE0); assay: E. coli SSB displacement from DNA, counter-screen for HCV NS3 helicase inhibitor project, biochemical, fluorescence polarization, NIH Clinical Collection (AID 743271; in the data active means inhibition above about 28%); settings: stronger effect = higher value, concentration not given here
[3] = fluorescence interference in NS3h assay format, artefact control for HCV NS3 helicase inhibitor project, biochemical, NIH Clinical Collection (AID 743272; call rule not given here;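 further: HCV NS3 helicase with a Cy5 labelled single stranded DNA probe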); settings: fluorescence interference counterscreen, stronger effect = lower value
[4] = stimulators of nuclear beta-catenin in C2C12, primary screen, imaging, WNT3A-conditioned medium, mouse C2C12, NPC library (AID 1117326; in the data active means nuclear beta-catenin stimulation mostly above about 4.2%, no sharp cut-off; inactive means mostly below about 10%); settings: stronger effect = higher value
[5] = stimulators of insulin release from INS-1E, primary screen, cell-based, 5 mM glucose, NPC library (AID 1117329;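 active means compound raises insulin release from rat beta cells at 5 mM glucose, no numeric limit stated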); settings: rat INS-1E insulin secretion, at 10 µM, stronger effect = higher value
[6] = growth inhibition of GSK3B-pretreated HCT116 cells – cell-based, CellTiter-Glo, 0.2 to 20 µM (AID 1117336;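 active means compounds lowering colon cancer cell viability after pretreatment blocking the GSK3B kinase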); settings: HCT116 viability after GSK3B inhibitor, at 20 µM, stronger effect = higher value
[7] = inhibition of endothelial tube formation, primary screen, imaging, VEGF stimulated, CD31 staining, tube area, NPC library (AID 1117340;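 active means compound that reduces growth-factor-driven endothelial tube area in a mixed cell culture, no cutoff stated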); settings: VEGF-stimulated ADSC/ECFC co-culture, at 10 µM, stronger effect = higher value
[8] = glucagon-like peptide 1 release enhancers, primary assay, NCI-H716 cell line, NPC library (AID 1117341;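 active means compound raises GLP1 secretion from the human gut endocrine cells, with no numeric limit stated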); settings: NCI-H716 cells, at 10 µM, stronger effect = higher value
[9] = HCT116 colon cancer cell growth inhibition, primary screen, CellTiter-Glo luminescence, NPC library (AID 1117342;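 active means compounds that lower survival of HCT116 colon cancer cells in the luminescence readout, no numeric limit stated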); settings: at 20 µM (top of the series)
[10] = CellTiter-Glo luminescent readout of SW480 viability loss, NPC library primary (AID 1117343;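 active means compounds that lower viability of the colon cancer cells in the luminescence readout, with no numeric limit stated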); settings: CellTiter-Glo luminescence; at 20 µM (top of the series)
[11] = decreased DLD-1 cellular survival, CellTiter-Glo luminescent readout, NPC compound collection, primary HTS (AID 1117346;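 active means compounds that lower survival of DLD-1 colon cancer cells in the luminescence readout, no cutoff given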); settings: DLD-1 viability, CellTiter-Glo luminescence; at 20 µM (top of the series)
[12] = target: 6-phosphogluconate dehydrogenase, decarboxylating (Homo sapiens) (UniProt P52209); assay: 6PGD enzyme inhibitors, primary screen, biochemical, human, recombinant enzyme, NADPH absorbance (AID 1159550;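 active means at least 20% inhibition of 6-phosphogluconate dehydrogenase activity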); settings: recombinant 6PGD, NADPH absorbance 341 nm; at 10 µM; stronger effect = higher value
[13] = sensitizers of A549 cells to miR-34 induction, primary screen, imaging, A549 dox-inducible miR-34, nuclei and caspase counts (AID 1347080;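 active means compounds whose cell count with miR-34 switched on is under 0.7 times the count with it off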); settings: A549 miR-34 inducible, Hoechst nuclei count, 48 h
[14] = survival rescue of mitochondrial mutant cells in low glucose, primary screen, MELAS cybrids, Rieske KO mouse fibroblasts, CellTiter-Glo (AID 1508586;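 active means mean z-score across replicates of 1.96 or higher in either the MELAS or the Rieske mutant cell line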;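 further: z relative to plate mean and SD of compound and empty wells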)
[15] = target: NAD(+) hydrolase SARM1 (Homo sapiens) (UniProt Q6SZW1); assay: SARM1 TIR NADase inhibitors, cell lysate, NAD-Glo luminescence (AID 1508614;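 active means compound whose remaining NAD level is above about 45 nM, limit read from the data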); settings: SAM-TIR HEK293T lysate NADase, at 1 µM, stronger effect = higher value
[16] = target: Mitogen-activated protein kinase 7 (Homo sapiens) (UniProt Q13164); assay: ERK5 transactivation activators in reporter cells, primary screen, cell-based, HTS (AID 1508626;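 active means luciferase signal above three times the same-plate solvent-only control wells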;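 further: luciferase driven by Gal4-ERK5 fusion binding five Gal4 sites before minimal TATA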); settings: HeLa Gal4-ERK5 transactivation, 18 h, at 5 µM, stronger effect = higher value
F380Y = assay: modulators of BK channel variants, profiling panel, selectivity assay, cell-based, U2OS BacMam, thallium flux, beta subunits (AID 1259406); settings: at 30 µM;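 further: initial slope of Thallos dye fluorescence rise after thallium is added; log ratio against the mean of 0.3% DMSO vehicle wells on the same plate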
F380Y/beta2Delta = assay: as above; settings: at 30 µM
[17] = target: Calcium-activated potassium channel subunit alpha-1 (Homo sapiens) + Leucine-rich repeat-containing protein 26 (Homo sapiens) (UniProt Q12791+Q2I0M4); assay: as above; settings: F380Y/Slo1WT/gamma1, at 30 µM
[18] = stronger effect = lower value, cell number ratio, induced over uninduced
[19] = measured here: relative caspase fold change +Dox/-Dox
[20] = measured here: total cells with miR-34 induction, stronger effect = lower value
[21] = measured here: total cells without miR-34 induction
[22] = MELAS cybrid survival, CellTiter-Glo 48 h, stronger effect = higher value
[23] = Rieske KO mouse fibroblast survival, CellTiter-Glo 72 h

NAD(+) hydrolase SARM1 (Homo sapiens), sequence (Q6SZW1 whole entry, looked up, the tested form may be a part): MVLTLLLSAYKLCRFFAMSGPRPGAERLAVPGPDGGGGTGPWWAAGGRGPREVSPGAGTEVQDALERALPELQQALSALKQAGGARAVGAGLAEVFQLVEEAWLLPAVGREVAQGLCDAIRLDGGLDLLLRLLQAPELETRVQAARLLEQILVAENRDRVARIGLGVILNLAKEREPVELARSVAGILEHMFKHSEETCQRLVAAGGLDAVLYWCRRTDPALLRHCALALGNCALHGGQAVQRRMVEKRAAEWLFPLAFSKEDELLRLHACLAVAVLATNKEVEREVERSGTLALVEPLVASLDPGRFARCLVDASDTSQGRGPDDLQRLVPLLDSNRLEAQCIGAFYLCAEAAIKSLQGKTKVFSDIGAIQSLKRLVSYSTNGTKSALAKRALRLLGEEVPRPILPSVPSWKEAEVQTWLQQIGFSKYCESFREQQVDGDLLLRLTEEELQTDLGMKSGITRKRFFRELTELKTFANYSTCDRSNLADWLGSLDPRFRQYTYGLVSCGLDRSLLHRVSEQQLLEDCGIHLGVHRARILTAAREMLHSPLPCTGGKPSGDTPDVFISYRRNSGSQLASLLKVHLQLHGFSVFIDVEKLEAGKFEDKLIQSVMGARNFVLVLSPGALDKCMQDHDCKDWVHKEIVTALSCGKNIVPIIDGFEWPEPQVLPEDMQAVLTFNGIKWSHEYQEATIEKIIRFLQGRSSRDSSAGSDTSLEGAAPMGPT
Mitogen-activated protein kinase 7 (Homo sapiens), sequence (Q13164 whole entry, looked up, the tested form may be a part): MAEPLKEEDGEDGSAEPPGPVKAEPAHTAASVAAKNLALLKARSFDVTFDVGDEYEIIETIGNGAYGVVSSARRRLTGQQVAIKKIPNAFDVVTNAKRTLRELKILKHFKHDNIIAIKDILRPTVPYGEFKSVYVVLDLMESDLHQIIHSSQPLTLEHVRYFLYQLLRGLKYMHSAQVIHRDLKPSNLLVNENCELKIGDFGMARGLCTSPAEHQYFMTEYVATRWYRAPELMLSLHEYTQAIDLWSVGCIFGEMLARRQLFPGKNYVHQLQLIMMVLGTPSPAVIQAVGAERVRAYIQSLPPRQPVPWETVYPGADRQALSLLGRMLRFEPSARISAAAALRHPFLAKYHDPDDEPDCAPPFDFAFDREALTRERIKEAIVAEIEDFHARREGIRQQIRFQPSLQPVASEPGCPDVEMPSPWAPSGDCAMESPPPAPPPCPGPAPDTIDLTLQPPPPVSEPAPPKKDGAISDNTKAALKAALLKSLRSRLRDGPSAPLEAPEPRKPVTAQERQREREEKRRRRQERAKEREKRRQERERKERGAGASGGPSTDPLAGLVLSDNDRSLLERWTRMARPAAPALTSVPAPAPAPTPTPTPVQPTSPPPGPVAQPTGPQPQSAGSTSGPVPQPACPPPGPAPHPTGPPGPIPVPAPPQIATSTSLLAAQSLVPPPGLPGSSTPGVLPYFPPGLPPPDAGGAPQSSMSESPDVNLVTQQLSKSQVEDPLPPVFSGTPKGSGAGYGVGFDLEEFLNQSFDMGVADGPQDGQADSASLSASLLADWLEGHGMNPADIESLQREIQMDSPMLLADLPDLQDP
Calcium-activated potassium channel subunit alpha-1 (Homo sapiens) + Leucine-rich repeat-containing protein 26 (Homo sapiens), sequence (Q2I0M4 whole entry, looked up, one chain of several): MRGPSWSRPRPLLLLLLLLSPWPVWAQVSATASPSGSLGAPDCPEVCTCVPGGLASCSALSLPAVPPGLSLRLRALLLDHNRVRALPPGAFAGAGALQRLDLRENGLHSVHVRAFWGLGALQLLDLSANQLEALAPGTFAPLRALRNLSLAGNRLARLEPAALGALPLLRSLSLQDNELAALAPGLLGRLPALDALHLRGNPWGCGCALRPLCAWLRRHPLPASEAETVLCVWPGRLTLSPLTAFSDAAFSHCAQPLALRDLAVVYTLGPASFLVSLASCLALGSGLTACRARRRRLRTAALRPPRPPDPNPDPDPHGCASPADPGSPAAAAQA
6-phosphogluconate dehydrogenase, decarboxylating (Homo sapiens), sequence (P52209 whole entry, looked up): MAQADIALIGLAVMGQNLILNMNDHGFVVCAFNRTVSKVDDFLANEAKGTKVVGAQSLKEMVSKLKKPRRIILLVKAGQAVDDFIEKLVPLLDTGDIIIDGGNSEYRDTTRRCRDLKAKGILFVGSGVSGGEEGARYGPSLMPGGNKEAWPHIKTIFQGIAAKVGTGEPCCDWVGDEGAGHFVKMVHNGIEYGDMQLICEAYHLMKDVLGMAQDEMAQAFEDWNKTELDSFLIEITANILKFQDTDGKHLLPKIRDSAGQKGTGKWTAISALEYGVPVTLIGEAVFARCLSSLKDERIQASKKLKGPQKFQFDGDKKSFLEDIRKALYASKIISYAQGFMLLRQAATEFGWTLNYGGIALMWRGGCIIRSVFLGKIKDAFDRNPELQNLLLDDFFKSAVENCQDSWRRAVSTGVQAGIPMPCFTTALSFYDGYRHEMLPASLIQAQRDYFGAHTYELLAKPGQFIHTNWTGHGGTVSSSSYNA

C[C@@H]1C[C@H]2[C@@H]3CCC4=CC(=O)C=C[C@]4(C)[C@@]3(F)[C@@H](O)C[C@]2(C)[C@@]1(O)C(=O)CO
7720 and 3310 and 7020: cell count [13, 20]
inactive: inhibition [1] -3.18% | inhibition [2] 0.29% | fluorescence ratio [3] 1 | nuclear beta-catenin stimulation ([4]; at 10 µM) -0.3% | insulin secretion stimulation [5] 8.4% | viability decrease [6] -0.1% | tube area decrease [7] -12.9% | GLP1 secretion stimulation [8] 4.4% | inhibition of viability [9] -7% | viability decrease (inhibition) [10] -0.8% | viability decrease (inhibition) [11] 5.8% | inhibition [12] 0.502% | fold change [13, 18] 0.906 and 0.84 and 0.875 | z-score [14, 22] 0.843 | remaining NAD [15] 10 nM | luciferase signal [16] 100 AU | log fold change Tl+ flux (F380Y) 0.096 | log fold change Tl+ flux (F380Y/beta2Delta) -0.01 | log fold change Tl+ flux [17] 0.0359
1.6 and 0.779 and 1.31: fold change [13, 19]
0.569: z-score [14, 23]
-1.3%: nuclear beta-catenin stimulation ([4]; stimulation, at 2 µM)
8520 and 3940 and 8020: cell count [13, 21]

C#C[C@]1(O)CC[C@H]2[C@@H]3CCC4=CC(=O)CC[C@@H]4[C@H]3CC[C@@]21CC
10200 and 5870 and 9770: cell count [13, 21]
8700 and 5730 and 8530: cell count [13, 20]
-0.1%: nuclear beta-catenin stimulation ([4]; stimulation, at 2 µM)
1.39 and 1.03 and 0.879: fold change [13, 19]
1.41 and 0.657: z-score [14, 23]
inactive: inhibition [1] -3.56% | inhibition [2] -0.1% | fluorescence ratio [3] 0.96 | nuclear beta-catenin stimulation ([4]; at 10 µM) 2.2% | insulin secretion stimulation [5] -1.1% | viability decrease [6] -54.4% | tube area decrease [7] 0.1% | GLP1 secretion stimulation [8] 4.1% | inhibition of viability [9] -5.1% | viability decrease (inhibition) [10] 4.3% | viability decrease (inhibition) [11] -24.6% | inhibition [12] -0.702% | fold change [13, 18] 0.855 and 0.976 and 0.873 | z-score [14, 22] 1.16 and 0.00976 | remaining NAD [15] 10 nM | luciferase signal [16] 44 AU | log fold change Tl+ flux (F380Y) 0.0315 | log fold change Tl+ flux (F380Y/beta2Delta) 0.00649 | log fold change Tl+ flux [17] 0.0485
